Test results as given in the supplement of paper PMC10338343.
± gives the standard deviation.

Test system: MILI (PIWIL2) piRISC loaded with piRNA #1 (26 nt)
Test: pre-steady-state target cleavage rate (min^-1); guide: piRNA #1 5'p-UGAGGUAGUAGGUUGUAUAGUAUCCA; MIWI and MILI are mouse PIWI proteins and EfPiwi is from a freshwater sponge; tags in brackets are library labels; higher = faster piRNA-guided slicing of the target
Settings: auxiliary factor: 500 nM mouse GTSF1
Summary of the method: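 The pre-steady-state cleavage rate came from a burst-and-steady-state fit to pooled data from three Cleave-'n-Seq trials, in which uncleaved targets were sequenced and normalised to depth and to weakly complementary targets. Each reaction held 0.1 nM transcribed, DNA-blocked target RNA library and 1 nM active affinity-purified piRISC carrying one synthetic guide, with or without 500 nM GTSF1 partner protein, in HEPES–potassium acetate buffer at 33 °C for 0–8 or 0–960 min. k3 was capped at 0.0001 min^-1.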

Sequence	pre-steady-state target cleavage rate
GGAGUGGAUACUAUACUACCUACUAGCUCA	0.0877 ± 0.012
GGAGACCUUACUAUAUCAACCUACUACCUCA	0.0609 ± 0.0086
GGAGACCUAUGAAUACAACCUACUACCUA	0.00429 ± 0.0026
GGAGACCUAUCUAUACAACUACUACCUCA	0.00292 ± 0.0024
GGAGACCUAACUAUACAUGCUACUACCUCA	0.0788 ± 0.013
GGAGACCUAUCUAUACAUCCUACUACCACA	0.209 ± 0.025
GGAGACCUAUGAAUACAACGAUGAUGGAGA [g12:g18:cont:t1A]	< 0.0001
GGAGACCUUACUAAACAACCUACUUCCUCA	0.0656 ± 0.014
GGAGACCUAUGUAUACAACGUACAACCUCA	0.00935 ± 0.0021
GGAGACCUAUGAAUACAACCUAACUACCUCA	0.00316 ± 0.0021
GGAGACCUAUCUAUACAAGGAACUACCUCA	0.0048 ± 0.002
GGAGACCUAUGAUUACAACCUACUACCGCA	0.00418 ± 0.004
GGAGACCUAUGAUUACAUCCUACUUCCUCA	0.00764 ± 0.0027
GGAGACGAUACUAAACAACCUACUACCACA	0.214 ± 0.019
GGAGACCUAUGUAUGACAACCUACUACCUCA	0.0123 ± 0.0037
GGAGACCUAACUAUACAACCUACUAGCUCA	0.0915 ± 0.027
GGAGACCUAUGAUAUCAAGCUACUACCACA	0.00606 ± 0.0028
GGAGACCUAACUAUACUACCUUCUACCUCA	0.00544 ± 0.0042
GGAGACCAUACUAAUCAACCUACUACCUCA	0.17 ± 0.019
GGAGACCUAUGAUUACAUCCUACUACGUCA	0.00263 ± 0.0026

Sequence	pre-steady-state target cleavage rate
GGAGACCUUACUAUACAAACUACUACCUCA	0.204 ± 0.014
GGAGACCUAUGUAUACAACCUACUACGUCA	0.0197 ± 0.0037
GGAGACCUUACUAUACAACCUACUUCGUCA	0.0614 ± 0.015
GGAGACGAUACUAUAACAACCUACUACCUCA	0.142 ± 0.012
GGAGACCUAUGAAUACAAACUACUACCUCA	0.0186 ± 0.0035
GGAGACCUUACUAUACAACCUAUCUACCUCA	0.0976 ± 0.011
GGAGACCUAUCUAUACAACGUACUUCCUCA	0.0209 ± 0.0035
GGAGACCUAUCUAUACAAGCUACUACCACA	0.278 ± 0.019
GGAGUGGAUACUAUACAAGGAACUACCUCA	0.00353 ± 0.0018
GGAGACCUAUGUAUACUUCCUACUACCUCA	0.0232 ± 0.005
GGAGAGGAUACUAUUCUACCUACUACCUCA	0.179 ± 0.013
GGAGUGGAUACUUUACAACCUACUACCUGA	0.0844 ± 0.011
GGAGACCUAUCUAUACAAGCUACUAGCUCA	0.0812 ± 0.018
GGAGUGGAAACUAUACAACCUACUAGCUCA	0.0453 ± 0.013
GGAGACCUAUGUAUACAACGUACUACCACA	0.00942 ± 0.003
GGAGACCUAUCUAUACUACCAACUACCUCA	0.00495 ± 0.0022
GGAGACCUAUGAUAUGAACGUACAACCUCA	< 0.0001
GGAGACCUUACUAUUCAACGUACUACCUCA	0.0187 ± 0.0035
GGAGACCUAUGAUAUGUACCUACUACGAGA [g5:g13:cont:t1A]	< 0.0001
GGAGACCUAACUAUAGAACCUACUAGCUCA	0.00426 ± 0.0041
